Measured values: PubChem BioAssay
Inconclusive results are not listed. Calls of active or inactive are those of the source.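 Rule for the calls, unless noted: active = growth inhibition above 25% in both replicates, a cutoff set 3 SD above the mean; inconclusive = above 25% in only one replicate; inactive = the rest.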

What was measured:
[1] = reducers of endogenous Her2 protein level, primary screen, SKBR3 breast tumor cells, AlphaScreen, ATP viability (AID 461;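 active = Her2 level under about 52% in both replicate screens, with viability over 70% of control, limit read from the data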;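 for Her2 level: lower value means less Her2 protein in the cells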;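 for viability: percent of carrier control wells set as 100% viability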); details: 18-24 h, measured here: SKBR3 viability, ATP luminescence, at 10 µM
[2] = molecular target: Receptor tyrosine-protein kinase erbB-2 (Homo sapiens) (UniProt P04626); experiment: as above; details: 18-24 h, at 10 µM, stronger effect = lower value
Receptor tyrosine-protein kinase erbB-2 (Homo sapiens), sequence (P04626 whole entry, looked up): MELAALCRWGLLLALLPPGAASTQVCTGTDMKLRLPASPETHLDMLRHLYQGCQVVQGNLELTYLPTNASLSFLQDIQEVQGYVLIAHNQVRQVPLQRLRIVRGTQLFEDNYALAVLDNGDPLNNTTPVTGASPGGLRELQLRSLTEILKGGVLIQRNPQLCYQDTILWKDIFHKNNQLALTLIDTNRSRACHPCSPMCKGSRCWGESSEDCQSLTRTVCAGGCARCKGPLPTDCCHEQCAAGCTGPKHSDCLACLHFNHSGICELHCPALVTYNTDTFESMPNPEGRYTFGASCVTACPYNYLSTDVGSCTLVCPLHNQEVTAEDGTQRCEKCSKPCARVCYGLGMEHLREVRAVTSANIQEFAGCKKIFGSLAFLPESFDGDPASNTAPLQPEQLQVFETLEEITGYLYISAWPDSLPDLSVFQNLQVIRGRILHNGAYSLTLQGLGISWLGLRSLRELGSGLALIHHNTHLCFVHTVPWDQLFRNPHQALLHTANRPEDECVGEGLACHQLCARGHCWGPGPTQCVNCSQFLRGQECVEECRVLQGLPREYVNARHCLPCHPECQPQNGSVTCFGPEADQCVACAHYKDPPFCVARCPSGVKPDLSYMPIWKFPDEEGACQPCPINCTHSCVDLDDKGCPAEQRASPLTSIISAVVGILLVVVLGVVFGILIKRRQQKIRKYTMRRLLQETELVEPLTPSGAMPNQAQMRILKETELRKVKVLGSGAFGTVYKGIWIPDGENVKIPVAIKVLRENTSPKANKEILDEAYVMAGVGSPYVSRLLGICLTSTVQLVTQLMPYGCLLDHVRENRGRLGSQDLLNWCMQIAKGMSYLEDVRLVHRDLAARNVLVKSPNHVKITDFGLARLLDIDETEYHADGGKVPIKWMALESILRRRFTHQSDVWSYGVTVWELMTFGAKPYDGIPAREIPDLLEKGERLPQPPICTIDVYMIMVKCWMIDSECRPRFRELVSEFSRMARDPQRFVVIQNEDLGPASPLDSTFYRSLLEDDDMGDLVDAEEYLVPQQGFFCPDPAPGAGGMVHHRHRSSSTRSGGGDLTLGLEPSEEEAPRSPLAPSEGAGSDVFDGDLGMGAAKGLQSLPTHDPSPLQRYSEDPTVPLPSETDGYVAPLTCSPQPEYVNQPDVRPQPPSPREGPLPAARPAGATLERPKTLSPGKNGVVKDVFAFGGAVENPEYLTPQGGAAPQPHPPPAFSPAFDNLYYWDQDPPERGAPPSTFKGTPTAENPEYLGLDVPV

[3] = SK-BR-3 cell growth inhibitors, pilot screen, 24 h, human (AID 572;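 active = viability at or below 10% of carrier control in both of two separate runs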;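 note: compound exposure lasted between 18 and 24 h rather than exactly 24 h; 100% = carrier-treated control wells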); details: SK-BR-3 viability, CellTiter-Glo luminescence, at 10 µM, stronger effect = lower value
[4] = HUVEC growth inhibition – cell-based, human, primary screen (AID 575;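 active = viability at or below 30% in both replicate assays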;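 note: 100% = median of untreated cell wells with 0.1% DMSO on each plate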); details: HUVEC proliferation, CellTiter-Glo luminescence, 72 h; at 10 µM; stronger effect = lower value
[5] = growth inhibitors of H69AR lung tumor, primary screen, human, duplicate replicates (AID 580;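 active = viability at or under a set limit in both replicates, limit being median viability minus 3 SD, cut at about 48% in these data, passing the limit was not always enough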;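 note: 100% = mean luminescence of untreated wells and 0% = no signal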); details: H69AR lung tumor cells viability, ATP luminescence, 72 h; at 10 µM; stronger effect = lower value
[6] = reversal of MRP1-mediated doxorubicin resistance, pilot screen, H69AR cells, doxorubicin co-treatment (AID 601;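 active = viability loss from added drug above about 55%, and viability with drug at most 40%, in both replicates, limit read from the data, passing the limit was not always enough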); details: CellTiter-Glo, 72 h, at 10 µM; for differential viability (reversal): stronger effect = higher value
[7] = 384-well plate pilot, post-Golgi transport modulator project, inhibition of yeast transport mutant growth (AID 636; in the data active = inhibition above about 31%); details: absorbance 615 nm, about 18 h, stronger effect = higher value
[8] = growth suppression of yeast trafficking mutant, preliminary HTS, modulators of trafficking downstream of Golgi apparatus project, 1536-format plate, OD 615 nm (AID 637; in the data active = inhibition above about 30%); details: yeast transport mutant growth, absorbance 615 nm, 18 h; stronger effect = higher value
[9] = OD615 S. cerevisiae growth inhibition, permissive medium, pilot counter-assay, permissive growth control for S. cerevisiae lifespan shortening project (AID 705); details: OD615, 24 h, at 10 µM, stronger effect = higher value
[10] = Restrictive medium S. cerevisiae growth inhibition, OD615, pilot screen of yeast lifespan reduction project, restrictive growth control (AID 706;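 active = growth inhibition above a set limit, 3 SD over mean compound inhibition, in both replicates, cut at about 43% in these data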;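 note: modified DeaD lifespan yeast strain shifted to restrictive glucose medium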); details: OD615, 48 h, at 10 µM, stronger effect = higher value
[11] = viability gain of MRP-1-high H69AR cells under doxorubicin, pilot screen, MRP-1 activator project, CellTiter-Glo, duplicate (AID 807;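 active = viability increase at or above a cutoff of the median across tested compounds plus 3 SD, cut at about 8.5% in these data, passing the limit was not always enough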;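 note: compound pretreatment 18-22 h then 72 h combined with doxorubicin; 0% = doxorubicin alone and 100% = vehicle without doxorubicin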); details: H69AR viability with doxorubicin, CellTiter-Glo luminescence; at 10 µM; stronger effect = higher value
[12] = growth suppression of beta-catenin knockout HCT116, pilot screen, human colon tumor cells (AID 823;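 active = cell viability at or below a set limit in both duplicate runs, the limit being the all-compound median minus 4 SD, cut at about 23% in these data, passing the limit was not always enough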;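 note: 0% = wells killed by 20 µM Hyamine and 100% = untreated DMSO cell wells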); details: CellTiter-Glo, 60 h, at 10 µM, stronger effect = lower value
[13] = growth suppression of PTEN-deleted HCT116, pilot screen, cell-based, HCT116 clonal line, CellTiter-Glo (AID 824;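 active = viability at or below 27.92% in each of two runs, the all-compound median minus 4 SD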;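 note: 0% = 20 µM Hyamine control and 100% = vehicle cell control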); details: 60 h, at 10 µM, stronger effect = lower value
[14] = inhibitors of the yeast RAM network, pilot screen, dse1pr::URA3 reporter, 5-FOA selection (AID 869;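 active = inhibition over a set limit, the all-compound mean plus 3 SD, in both replicate runs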;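 note: 0% = DMSO wells with no growth and 100% = 10 µM 1-NA-PP1 with full growth; RAM network block rescues cells from 5-FOA so hits raise OD615 growth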); details: S. cerevisiae dse1pr::URA3 5-FOA growth, OD615, 2 d; at 10 µM; stronger effect = higher value; strain carries analog-sensitive mutant Cbk1 kinase
[15] = RAM signaling pathway blockade in yeast – S. cerevisiae, Pdr1DBD-CYC8 efflux-inhibited sensitized strain, primary screen (AID 1298;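 active = RAM network inhibition above 8.4% in each of two replicates, 3 SD over the compound average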;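 note: 0% = DMSO untreated cells without growth and 100% = 10 µM 1-NA-PP1 full growth; higher means more yeast growth rescued from 5-FOA killing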); details: S. cerevisiae cbk1-as DSE1-URA3 strain, 5-FOA growth OD615, 2 d; at 50 µM; stronger effect = higher value
[16] = H69AR cells + 2 uM doxorubicin, measured here: viability with 2 uM doxorubicin, stronger effect = lower value
[17] = H69AR cells, compound alone cytotoxicity

O=C(COC(=O)C1CC2C=CC1C2)Nc1ccc2c(c1)OC(F)(F)O2 (stereo not given)
95.5%: viability [6, 16]
119%: viability [1]
inactive: Her2 level [2] 89.5% | viability [3] 119% | viability [4] 84.2% | viability [5] 94.3% | differential viability (reversal) ([6]; H69AR cells + 2 uM doxorubicin) -1.17% | inhibition [7] -1.95% | inhibition [8] -0.49% | growth inhibition [9] -9.33% | growth inhibition [10] 3.8% | viability increase [11] 3.74% | viability [12] 89.2% | viability [13] 96.2% | inhibition [14] 1.08% | RAM network inhibition [15] -2.17%
94.3%: viability [6, 17]

CCOC(=O)/C(C#N)=C(/C)c1ccc(OC)cc1
96.2%: viability [6, 16]
inactive: Her2 level [2] 104% | viability [3] 96% | viability [4] 110% | viability [5] 102% | differential viability (reversal) ([6]; H69AR cells + 2 uM doxorubicin) 5.39% | inhibition [7] -2.53% | inhibition [8] -7.74% | growth inhibition [9] -14.7% | growth inhibition [10] -5.52% | viability increase [11] 0.09% | viability [12] 99.5% | viability [13] 99% | inhibition [14] 1.11% | RAM network inhibition [15] 3.87%
96%: viability [1]
102%: viability [6, 17]

CCOC(=O)C(C(=O)OCC)C(C)C#CCN1CCCCC1 (stereo not given)
90.4%: viability [6, 17]
89.2%: viability [6, 16]
91.5%: viability [1]
inactive: Her2 level [2] 116% | viability [3] 91.5% | viability [4] 87.2% | viability [5] 90.4% | differential viability (reversal) ([6]; H69AR cells + 2 uM doxorubicin) 1.13% | inhibition [7] -3.08% | inhibition [8] -5.5% | growth inhibition [9] -2.21% | growth inhibition [10] -1.49% | viability increase [11] -2.18% | viability [12] 93.9% | viability [13] 97% | inhibition [14] -0.12% | RAM network inhibition [15] 7.5%

COC(=O)Cn1c(CN2CCN(c3ccccc3F)CC2)nc2c1c(=O)n(C)c(=O)n2C
inactive: Her2 level [2] 95% | viability [3] 104% | viability [4] 95.3% | viability [5] 93.8% | differential viability (reversal) ([6]; H69AR cells + 2 uM doxorubicin) 6.45% | inhibition [7] -3.73% | inhibition [8] 3.33% | growth inhibition [9] -7.25% | growth inhibition [10] -1.94% | viability increase [11] 0.3% | viability [12] 97.4% | viability [13] 90.1% | inhibition [14] 2.47% | RAM network inhibition [15] 6.25%
104%: viability [1]
93.8%: viability [6, 17]
87.3%: viability [6, 16]

CCOCCCNC(=O)c1ccc2c(c1)N(Cc1ccccc1)C(=O)CS2=O (stereo not given)
104%: viability [1]
96.1%: viability [6, 16]
inactive: Her2 level [2] 103% | viability [3] 104% | viability [4] 103% | viability [5] 106% | differential viability (reversal) ([6]; H69AR cells + 2 uM doxorubicin) 10.2% | inhibition [7] 0.13% | inhibition [8] -10.7% | growth inhibition [9] -5.99% | growth inhibition [10] 6.05% | viability increase [11] -0.16% | viability [12] 102% | viability [13] 93.1% | inhibition [14] 1.42% | RAM network inhibition [15] -0.72%
106%: viability [6, 17]

COc1ccccc1C(=O)OCn1nnc2ccccc2c1=O
115%: viability [6, 16]
inactive: Her2 level [2] 98% | viability [3] 96.5% | viability [4] 78.8% | viability [5] 99.5% | differential viability (reversal) ([6]; H69AR cells + 2 uM doxorubicin) -15.4% | inhibition [7] -4.27% | inhibition [8] 1.17% | growth inhibition [9] -11.2% | growth inhibition [10] -10.4% | viability increase [11] -0.53% | viability [12] 95% | viability [13] 91.2% | inhibition [14] 0.655% | RAM network inhibition [15] 0.92%
96.5%: viability [1]
99.5%: viability [6, 17]

Cc1ccccc1NC(=O)C1CCCN(S(=O)(=O)c2cnc[nH]2)C1 (stereo not given)
92.6%: viability [6, 17]
85.5%: viability [1]
91.2%: viability [6, 16]
inactive: Her2 level [2] 108% | viability [3] 85.5% | viability [4] 95.8% | viability [5] 92.6% | differential viability (reversal) ([6]; H69AR cells + 2 uM doxorubicin) 1.39% | inhibition [7] -3.87% | inhibition [8] 3.33% | growth inhibition [9] -1.35% | growth inhibition [10] 0.61% | viability increase [11] -2.13% | viability [12] 102% | viability [13] 101% | inhibition [14] 2.71% | RAM network inhibition [15] 2.9%

COC(=O)C1=C(C)Nc2nnnn2C1c1ccc(Cl)cc1Cl (stereo not given)
inactive: Her2 level [2] 80% | viability [3] 110% | viability [4] 114% | viability [5] 93.3% | differential viability (reversal) ([6]; H69AR cells + 2 uM doxorubicin) -5.04% | inhibition [7] -1.97% | inhibition [8] -0.63% | growth inhibition [9] 2.67% | growth inhibition [10] -1.33% | viability increase [11] -5.06% | viability [12] 98% | viability [13] 91.5% | inhibition [14] 0.54% | RAM network inhibition [15] 0.11%
93.3%: viability [6, 17]
110%: viability [1]
98.4%: viability [6, 16]

O=C1c2ccccc2C(Nc2ccc3c(c2)OCCO3)N1Cc1ccc2c(c1)OCO2 (stereo not given)
inactive: Her2 level [2] 94.5% | viability [3] 91% | viability [4] 64.8% | viability [5] 86.4% | differential viability (reversal) ([6]; H69AR cells + 2 uM doxorubicin) -4.04% | inhibition [7] -5.73% | inhibition [8] 0.5% | growth inhibition [9] -4.37% | growth inhibition [10] 8.02% | viability increase [11] 0.68% | viability [12] 82.2% | viability [13] 72.2% | inhibition [14] 2.92% | RAM network inhibition [15] 4.31%
91%: viability [1]
90.4%: viability [6, 16]
86.4%: viability [6, 17]

Cc1onc(-c2ccccc2Cl)c1C(=O)N1CCc2ccccc21
88.1%: viability [6, 16]
87.5%: viability [1]
79%: viability [6, 17]
inactive: Her2 level [2] 78.5% | viability [3] 87.5% | viability [4] 80.9% | viability [5] 79% | differential viability (reversal) ([6]; H69AR cells + 2 uM doxorubicin) -9.1% | inhibition [7] -1.82% | inhibition [8] -5.5% | growth inhibition [9] -1.1% | growth inhibition [10] -8.1% | viability increase [11] -3.41% | viability [12] 82.8% | viability [13] 87.1% | inhibition [14] 2.23% | RAM network inhibition [15] 7.99%
